Bioassay records (PubChem)
An excerpt weighted towards active compounds, which were near 3.1% of everything screened.
Beta apoptosis: inhibitors of cytokine-induced beta cell apoptosis, primary screen, luminescence | INS-1E cytokine-induced death, ATP luminescence, 48 h; percent of positive-control rescue, neutral wells zero | actives 0.8% (n = 300,000) | protection from apoptosis, % (concentration not given with the values);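 active = Every replicate reaches about 75%, or at least half do and their mean reaches it too, limit read from the data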;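 note: higher means more ATP so stronger rescue from cytokine killing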
PP1 inh: PP1-alpha phosphatase inhibitors, primary screen, counter-screen for PP5 inhibitor project, biochemical, fluorescence, OMFP substrate, single point; actives 0.9% (n = 320,000); inhibition, % at 6.7 µM; AID 2235, 2010; purified PP1alpha;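 active = inhibition above the mean inhibition of all tested compounds plus 3 SD, computed separately for each screening campaign, cut at about 15% in these data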
SKKanGAS inh: S. pyogenes SKKanGAS growth inhibitors in kanamycin, primary screen, streptokinase expression inhibitor project, SKKanGAS strain, BacTiter-Glo luminescence; inhibition, % at 7.5 µM; actives 1.3% (n = 300,000); 6 h;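 active = mean replicate score, as percent of positive control median, at least 50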;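 note: strain carries kanamycin resistance gene driven by streptokinase promoter and grows in 40 µg/ml kanamycin; loss of luminescence reflects streptokinase promoter inhibition or plain growth inhibition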
PP5 inh: PP5 phosphatase inhibitors, primary screen, biochemical, fluorescence. purified PP5c, OMFP substrate fluorescence. inhibition, % at 6.7 µM. actives 0.18% (n = 320,000);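 active = inhibition above the campaign's mean inhibition across all tested compounds plus 3 SD, cut at about 9.5% in these data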
Target sequence (P53041 whole entry, looked up): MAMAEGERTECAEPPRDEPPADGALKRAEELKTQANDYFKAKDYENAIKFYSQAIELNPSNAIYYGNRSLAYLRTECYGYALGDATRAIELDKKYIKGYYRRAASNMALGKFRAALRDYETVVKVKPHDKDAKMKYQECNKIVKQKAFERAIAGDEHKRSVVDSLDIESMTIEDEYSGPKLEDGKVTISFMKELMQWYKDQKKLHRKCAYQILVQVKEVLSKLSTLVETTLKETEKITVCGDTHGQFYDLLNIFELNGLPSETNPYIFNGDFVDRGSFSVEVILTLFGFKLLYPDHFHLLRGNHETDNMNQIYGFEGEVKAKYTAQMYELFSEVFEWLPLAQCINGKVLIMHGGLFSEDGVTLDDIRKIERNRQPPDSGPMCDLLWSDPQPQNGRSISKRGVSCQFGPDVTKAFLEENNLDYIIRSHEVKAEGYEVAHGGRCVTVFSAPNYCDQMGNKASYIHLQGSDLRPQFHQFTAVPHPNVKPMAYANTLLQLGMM
CSC inhib: cancer stem cell viability inhibitors, primary screen, luminescence; inhibition, % at 7.5 µM; AID 2717, 2010; actives 1.1% (n = 300,000); cancer stem cell-like cells viability; in the data active = inhibition above about 75%; tested in HMLE shEcad cells
Hits are given with their value; . = inactive; / = not tested or not shown.

SMILES | Beta apoptosis | PP1 inh | SKKanGAS inh | PP5 inh | CSC inhib
O=c1[nH]c(-c2ccccn2)nc2sc(-c3ccccc3)cc12 | / | / | 96 | / | /
Cc1c(CCOC(=O)c2ccccc2)sc[n+]1CC(=O)c1ccc(Br)cc1 | . | . | . | . | /
CCN(CC)Cc1c(C(=O)N/N=C/c2ccc(OCc3ccccc3C)cc2)nnn1-c1nonc1N | . | 16.4 | . | . | .
CCCCC1(C)NC(=O)N(CC(=O)Nc2ccc(Cl)cc2C)C1=O (stereo not given) | . | / | / | / | .
O=C(Nc1nc2ccccc2s1)c1ccc([N+](=O)[O-])o1 | . | . | . | . | .
O=c1[nH]cc(S(=O)(=O)N2CCN(c3cccc(Cl)c3)CC2)c(=O)[nH]1 | . | . | . | . | .
O=C(CNS(=O)(=O)c1ccc(Br)s1)NCc1ccccc1 | . | . | . | . | .
Cc1ccc(/C=C/S(=O)(=O)NCC(=O)OCC(=O)N2CC(=O)Nc3ccccc32)cc1 | . | . | . | . | .
CC(C)CCCN1C(Nc2ccccc2)=NC[C@@H]1C | . | . | . | . | .
CCN1CCCC1CNC(=O)c1ccc(N2CCOCC2)c(NS(=O)(=O)c2ccc(OC)cc2)c1 (stereo not given) | . | . | . | . | .
COc1ccc(-c2sc3ccccc3c2C#CCCO)cc1 | . | . | . | . | 92
CCCc1cc(=O)n(-c2nc3ccccc3s2)[nH]1 | . | . | . | . | 140
CC(=O)c1c(C)[nH]c(C(=O)OCC(=O)c2ccc3c(c2)NC(=O)CO3)c1C | . | / | / | / | .
O=C(NCCCn1ccnc1)c1ccc(-c2ccccc2)cc1 | 97 | . | . | . | .
COc1cc(CCCN2CCNC[C@@H]2Cc2ccc(O)cc2)cc(OC)c1OC | . | . | . | . | .
Fc1ccc(C2C3=C(Nc4ncnn42)c2ccccc2OC3c2ccncc2)cc1 (stereo not given) | . | . | . | . | .
COc1cc(C(F)(F)F)c(C(=O)NCc2cccc(Cl)c2)cn1 | . | . | . | . | .
O=C(N/N=C/c1c(O)ccc2ccccc12)Nc1ccccc1 | . | . | 92.9 | . | .
O=C(c1c[nH]c2ccccc12)C(Cl)c1ccccc1 (stereo not given) | . | . | . | . | 83
COc1ccc(C(=O)Nc2ccc3c(c2)C(=O)c2ccccc2C3=O)cc1OC | . | . | . | . | .
Nc1nc(CN2CCCCCC2)nc(Nc2ccccc2)n1 | . | . | . | . | .
O=C(NCCC1=CCCCC1)Nc1ccc2nsnc2c1 | . | . | . | . | .
CCN1CCN(c2cc(C(C)(C)C)nc3c(-c4ccccc4)c(C)nn23)CC1 | . | . | . | . | 140
Cc1ccc(CNn2cn[nH]c2=S)cc1 | . | . | . | . | .
CC(=O)NC1C(=O)N(CCN2CCOCC2)c2ccc(C)cc21 (stereo not given) | . | 57 | . | . | .
SMILES | Beta apoptosis | PP1 inh | SKKanGAS inh | PP5 inh | CSC inhib
Cc1c(Cl)c([N+](=O)[O-])nn1CC(=O)N1CCN(C23CC4CC(CC(C4)C2)C3)CC1 | . | . | . | . | /
CCN(CC(=O)Nc1ccccc1OC)C(=O)CCOc1ccc(C(C)(C)C)cc1 | . | . | . | . | .
O=C(Nc1ccccc1C(=O)NC1CC1)c1ccccc1F | . | / | / | / | .
CC(=O)c1cnc(-c2cccc(Cl)c2)s1 | . | . | . | . | .
COc1ccc(S(=O)(=O)Nc2cc3c4c(oc3c3ccccc23)CC(C)(C)CC4=O)cc1 | . | . | 52.5 | . | .
COc1ccc(-c2cc(C(F)(F)F)nc(S(C)(=O)=O)n2)cc1 | . | . | . | . | 96.4
CC(C)NC(=S)N/N=C/c1ccc2c(c1)OCCO2 | . | . | . | . | .
CCOCCCNC(=O)CNC(=S)N(Cc1ccc(C)cc1)Cc1ccco1 | . | . | . | . | .
CCOC(=O)c1cc(CC)sc1NC(=O)COC(=O)c1cc[n+]([O-])cc1 | . | . | . | . | .
CN(C)c1ccc(/C=C/c2ccc3ccccc3n2)cc1 | 76 | . | 75 | . | 84
COc1cc(-c2nc(CN3CCCCC3CCNC(C)=O)c(C)o2)ccc1F (stereo not given) | . | . | . | . | .
Oc1cccc(NC(=S)N=Nc2c(O)[nH]c3ccc(Br)cc23)c1 | . | . | 89 | . | .
O=C(Nc1ccccc1N1CCN(C(=O)c2ccc(Cl)cc2)CC1)c1ccc([N+](=O)[O-])o1 | . | . | 79 | . | .
CC(C)CC1c2[nH]c3ccccc3c2CCN1CCCn1cccn1 (stereo not given) | . | . | . | . | .
O=C(NC(=S)Nc1ccc(N2CCOCC2)c(Cl)c1)c1cccs1 | . | . | 65 | . | .
Cn1ncc(N=Cc2c(O)ccc3ccccc23)c1C(=O)Nc1cccc(Cl)c1 | . | . | . | . | .
Cn1nc(-c2ccc(Cl)cc2)nc2c(=O)n(C)c(=O)nc1-2 | 99 | 37 | 84 | 12 | 119
Cc1ccc(S(=O)(=O)c2c(C)nn(C(C)(C)C)c2OC(=O)c2cccs2)cc1 | . | . | . | . | 84
Cc1ccc(OCCCN2C(=O)C(=O)c3cccc(C)c32)cc1 | . | 16 | . | . | .
O=C(Nc1nc2c(F)cc(F)cc2s1)c1ccc([N+](=O)[O-])o1 | . | . | . | . | 96
CCOC(=O)N1CCc2c(sc(NC(C)=O)c2C(N)=O)C1 | . | . | . | . | .
COc1cccc(/C=N/NC(=O)CSc2nnc(C)n2-c2ccccc2)c1O | . | . | . | . | 77
CC1CN(S(=O)(=O)c2ccc(C(=O)NCCCn3ccnc3)cc2)CC(C)O1 (stereo not given) | 113 | . | . | . | .
CCOC(=O)c1c(Cc2cccc(Cl)c2)c[nH]c1C | . | . | . | . | /
Cc1cccc(NC(=O)CCC2CCN(C(=O)C3CC=CCC3)CC2)c1 (stereo not given) | . | . | . | . | .
SMILES | Beta apoptosis | PP1 inh | SKKanGAS inh | PP5 inh | CSC inhib
O=C(c1ccc(Cl)c(S(=O)(=O)N2CCCC2)c1)N1CCCC(C(F)(F)F)C1 (stereo not given) | . | . | . | . | .
S=c1[nH]nc(-c2cc(-c3ccccc3)n[nH]2)n1/N=C/c1ccc(Cl)cc1 | . | . | 56 | . | .
CC(C)(C)N(Cc1ccccc1)C(=O)c1cc2ccccc2o1 | . | . | . | . | 78
O=C(NNC(=S)Nc1ccccc1)c1cccs1 | . | . | . | . | .
Cc1onc(-c2ccccc2Cl)c1C(=O)c1ccccc1 | . | . | . | . | .
CC(=O)c1ccc(N2CCN(c3ccccc3O)CC2)c([N+](=O)[O-])c1 | . | . | . | . | .
Cc1ccc(NC(=S)NC(=O)c2ccc(F)cc2)cc1S(=O)(=O)Nc1cccc(Cl)c1 | . | . | 70 | . | .
COc1cccc(NC(=O)CN(C)C(=O)[C@@H]2CCCN2C(=O)c2cccs2)c1 | . | / | / | / | .
